LGR2 inh: inhibitors of bursicon-induced LGR2 CRE-luciferase signal, primary screen, cell-based, HEK293, CRE-luciferase reporter, bursicon stimulation | Drosophila bursicon receptor LGR2 (rickets) | bursicon-stimulated, 4 h | inhibition, % at 9.99 µM | 0.35% of 380,000 active | AID 720647, 2013;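 active means drop in luminescence signal, shown as inhibition above about 50% in the replicate tests, limit read from the data, passing the limit was not always enough; inconclusive means probably only some replicates passing the limit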;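 further: agonist challenge used bursicon conditioned medium at about half maximal strength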
HSF-1 act: HSF-1 activators, primary screen, NIH3T3-HGL cells, MG132 stress, luminescence, single point; NIH3T3-HGL HSF-1 luciferase reporter, 8 h; 100% = twice DMSO control signal; activation, % at 9 µM; 1.7% of 300,000 active; AID 504408, 2011;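 active means mean replicate activation of at least 50% with a set share of replicates each reaching 50%; inconclusive means only one of those two conditions met; inactive means mean below 50% and too few replicates reaching it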
HSF1 inh: HSF1 inhibitors in luciferase reporter cells, primary screen, cell-based, NIH3T3, luminescence | 0.77% of 300,000 active | NIH3T3-HGL HSE-luciferase, MG132-induced, luminescence 8 h; hits give low values | activity change, negative = inhibition, % at 7.5 µM (by protocol);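 active means more than half of replicate wells show activity change below -50%, luminescence cut by over half; inconclusive means some wells, but at most half, below -50%; inactive means no replicate well below -50%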;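 further: luciferase reports HSF-1 transcriptional activity via heat shock element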
EBV LMP1 NFkB: EBV LMP1-driven NF-kappaB luciferase reporter inhibitors, primary screen, cell-based, luminescence, single point; LMP1-induced NF-kappaB luciferase reporter cells; inhibition, % at 12.5 µM; 0.69% of 350,000 active; in the data active means inhibition above about 41%; inconclusive means no clear call, values can overlap the other calls
TROY NFkB inh: inhibitors of TROY-driven NF-kB signaling, primary screen, Q293 LMP1-TROYcd cells, NF-kB luciferase, uHTS; Q293 LMP1-TROYcd NF-kB luciferase reporter, 4 h; AID 1347056, 2019; 0.98% of 360,000 active; inhibition, % at 10 µM;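 active means compounds whose plate-normalised and pattern-corrected inhibition of the luciferase reporter signal at the single screening dose is 50% or more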
TWEAK-Fn14 inh: inhibitors of TWEAK-Fn14 signaling, primary screen, luciferase reporter cells, uHTS. inhibition, % at 10 µM. 2% of 360,000 active. TWEAK-stimulated Fn14 reporter cells, luciferase luminescence, 8 h; in the data active means inhibition above about 50%
Large screens that a line does not name were inactive. Hits are enriched below; roughly 3.6% of the tested compounds scored in any of these assays.

CCN1CCCC1CNC(=O)c1ccccc1Cl (configuration not stated)	none
C[C@H]1CN([C@@H](C)CO)C(=O)c2cc(-c3cncnc3)cnc2O[C@H]1CN(C)Cc1ccc(Oc2ccccc2)cc1	none (no result: HSF-1 act, HSF1 inh, EBV LMP1 NFkB, TROY NFkB inh, TWEAK-Fn14 inh)
CCCC(=O)Nc1ccc2c(c1)OC[C@H](C)N(Cc1ccccn1)C[C@H](C)[C@H](OC)CN(C)C2=O	none (no result: HSF-1 act, HSF1 inh, EBV LMP1 NFkB, TROY NFkB inh, TWEAK-Fn14 inh)
C[C@H]1CN([C@@H](C)CO)C(=O)Cc2cc(NS(=O)(=O)c3cccs3)ccc2O[C@H]1CN(C)S(=O)(=O)c1ccccc1	none (no result: HSF-1 act, HSF1 inh, EBV LMP1 NFkB, TROY NFkB inh, TWEAK-Fn14 inh)
COc1cccc2cc(-c3ccccc3)c(=O)oc12	HSF-1 act 62
C[C@H](CO)N1C[C@H](C)[C@@H](CN(C)Cc2ccccc2F)Oc2cc(C3=CCCC3)ccc2S1(=O)=O	none (no result: HSF-1 act, HSF1 inh, EBV LMP1 NFkB, TROY NFkB inh, TWEAK-Fn14 inh)
CCOC(=O)N1CCN(C(=O)CSCC(=O)Nc2nc(-c3ccc(OC)cc3)cs2)CC1	none (no result: LGR2 inh, HSF-1 act, HSF1 inh)
O=C(Cc1cccs1)Nc1nc2ccccc2s1	HSF-1 act 65.5 (no result: LGR2 inh)
Clc1ccc(-n2c(SC/C=C/c3ccccc3)nnc2-c2cccnc2)cc1	HSF-1 act 69 (no result: LGR2 inh)
Cc1ccc(NC(=O)c2ccccc2NS(=O)(=O)c2ccc(Cl)s2)cc1S(=O)(=O)N1CCOCC1	LGR2 inh inconclusive, TROY NFkB inh 52, TWEAK-Fn14 inh 78
CCN(CC)CC(C)(C)C(=O)/C=C/c1ccc(/C=C/C(=O)C(C)(C)CN(CC)CC)cc1	LGR2 inh 103, EBV LMP1 NFkB 91, TWEAK-Fn14 inh 102 (no result: HSF-1 act, HSF1 inh)
CCCC(=O)N1CCN(c2ccc(NC(=O)c3ccc([N+](=O)[O-])o3)cc2)CC1	none
COc1ccc(C(=O)OCC(=O)N2CCCCC2)cc1[N+](=O)[O-]	none
COc1cc(C2C(C(=O)c3cc4ccccc4o3)=C(O)C(=O)N2c2cc(C)on2)cc(OC)c1OC (configuration not stated)	HSF-1 act 57
CCn1c(SCC(=O)N/N=C/c2ccc(C)o2)nnc1-c1ccc(C)cc1	TWEAK-Fn14 inh 60.9
O=C(Nc1cccc(Cl)c1)Nc1cccc(Cl)c1	none (no result: LGR2 inh)
O=Cc1[nH]c2ccccc2c1N(C(=O)CCl)c1ccc([N+](=O)[O-])cc1	LGR2 inh inconclusive
O=C(CCCNS(=O)(=O)c1ccc(F)cc1)Nc1ccc(F)cc1	TWEAK-Fn14 inh 97
Cc1ccc(C(=O)Nc2ncc(C)s2)s1	HSF-1 act 70, TWEAK-Fn14 inh 57
COCC(=O)N(C)C[C@H]1Oc2ncc(-c3cccc(OC)c3)cc2C(=O)N([C@@H](C)CO)C[C@H]1C	none (no result: HSF-1 act, HSF1 inh, EBV LMP1 NFkB, TROY NFkB inh, TWEAK-Fn14 inh)
CNC(=O)C[C@@H]1CC[C@H]2[C@H](COc3ccc(NC(=O)Nc4cccc(Cl)c4)cc3C(=O)N2C)O1	none (no result: HSF-1 act, HSF1 inh, EBV LMP1 NFkB, TROY NFkB inh, TWEAK-Fn14 inh)
CC(C)c1onc(C(=O)N2CCN(C(c3ccccc3)c3ccccc3)CC2)c1[N+](=O)[O-]	HSF1 inh -57
O=C(CSc1nnc(-c2c[nH]c3ccccc23)o1)N(Cc1ccccc1)c1ccc(F)cc1	TWEAK-Fn14 inh 64 (no result: LGR2 inh)
CCOC(=S)SCC(=O)Nc1nc(-c2ccccc2)cs1	HSF-1 act 67
CCCNC(=O)N[C@@H]1CC[C@H](CCn2cc(C3CCCCC3)nn2)O[C@H]1CO	none (no result: HSF-1 act, HSF1 inh, EBV LMP1 NFkB, TROY NFkB inh, TWEAK-Fn14 inh)
CCN(C(=O)c1cc2c(=O)[nH]c3ccc(C)cc3c2s1)c1ccc(F)cc1	HSF1 inh -76
COc1ccc(/C=C/c2nc3ccccc3c(=O)o2)cc1	LGR2 inh 90, HSF1 inh -59, EBV LMP1 NFkB 51, TROY NFkB inh 83, TWEAK-Fn14 inh 97
COc1ccc(Cl)cc1C(=O)NCCCSc1ccccc1	none
CN1c2ccc(-c3ccc(F)cc3)cc2[C@@H]2[C@@H](CCN2C(=O)c2ccc(F)cc2)[C@H]1CO	none (no result: HSF-1 act, HSF1 inh, EBV LMP1 NFkB, TROY NFkB inh, TWEAK-Fn14 inh)
O=C(CNC(=O)c1ccccc1Cl)OCC(=O)N1CCc2ccccc21	HSF-1 act 55
c1ccc2c(c1)[nH]c1c(N3CCC4(CC3)OCCO4)ncnc12	none (no result: LGR2 inh)
Cc1ccc(S(=O)(=O)N(C)C[C@H]2Oc3ccc(NS(=O)(=O)c4ccc(Cl)cc4)cc3C(=O)N([C@@H](C)CO)C[C@H]2C)cc1	none (no result: HSF-1 act, HSF1 inh, EBV LMP1 NFkB, TROY NFkB inh, TWEAK-Fn14 inh)
C[C@@H]1CN([C@@H](C)CO)C(=O)c2cc(/C=C/c3ccccc3)cnc2O[C@@H]1CN(C)C(=O)Nc1ccc(C(F)(F)F)cc1	none (no result: HSF-1 act, HSF1 inh, EBV LMP1 NFkB, TROY NFkB inh, TWEAK-Fn14 inh)
CCc1c(C)nc2cc(-c3ccc(Cl)cc3)[nH]n2c1=O	none
COc1cc(Nc2nc(-c3ccccc3)c3cc(C)ccc3n2)cc(OC)c1OC	TWEAK-Fn14 inh 69 (no result: LGR2 inh)
COCCC(=O)N1CCCC(C(=O)c2ccc(C(F)(F)F)cc2)C1 (configuration not stated)	EBV LMP1 NFkB 49

Compound activity as filed in PubChem.
